Where “and” joins values, the source holds several entries; their conditions need not be identical. Equal entries are not always repeated.
Tests used:
[1] = test system: Plasmodium falciparum; assay: GSK_TCMDC: Inhibition of Plasmodium falciparum 3D7 in whole red blood cells, using parasite LDH activity as an index of growth. Test compounds present at 2uM; format: functional
[2] = test system: Plasmodium falciparum; assay: GSK_TCMDC: Inhibition of Plasmodium falciparum Dd2 in whole red blood cells, using parasite LDH activity as an index of growth. Test compounds present at 2uM; format: functional

## Cl.c1ccc2c(CNCCCN3CCN(CCCNCc4c5ccccc5cc5ccccc45)CC3)c3ccccc3cc2c1
[1]
  Inhibition: 100%
[2]
  Inhibition: 100%

## COc1ccc2nc3cc(Cl)ccc3c(Nc3ccc(Oc4ccc(Nc5c6ccc(Cl)cc6nc6ccc(OC)cc56)cc4)cc3)c2c1.Cl
[1]
  Inhibition: 86%
[2]
  Inhibition: 93%

## Cc1cc2c3c(N)nc(N)nc3ccc2n1C
[1]
  Inhibition: 95%
[2]
  Inhibition: 0%

## Cc1[nH]c(C)c(-c2ccc(Oc3ccc(F)cc3)cc2)c(=O)c1Br
[1]
  Inhibition: 100%
[2]
  Inhibition: 98%

## CN(Cc1cnc2nc(N)nc(N)c2n1)c1ccc(C(=O)N[C@@H](CCC(=O)O)C(=O)O)cc1 [METHOTREXATE]
[1]
  Inhibition: 91% and 92%
[2]
  Inhibition: 44% and 66%

## Nc1nc(N)c2c(ccc3c2ccn3Cc2ccc(Br)cc2)n1
[1]
  Inhibition: 100%
[2]
  Inhibition: 98%

## Cc1[nH]c(C)c(-c2ccc(Oc3ccc(Cl)cc3)cc2)c(=O)c1C
[1]
  Inhibition: 96%
[2]
  Inhibition: 95%

## Cc1nc(C)c(-c2ccc(Oc3ccc([S+](C)[O-])cc3)cc2)c(O)c1Br (stereo unspecified)
[1]
  Inhibition: 91%
[2]
  Inhibition: 64%

## COCCOCCOCCn1ccc2c3c(N)nc(N)nc3ccc21
[1]
  Inhibition: 97%
[2]
  Inhibition: 0%

## CCCc1cc2c3c(N)nc(N)nc3ccc2n1CC
[1]
  Inhibition: 96%
[2]
  Inhibition: 6%

## COc1ccc(C2c3ccccc3-c3nc(N)nc(N)c3C2C)cc1 (stereo unspecified)
[1]
  Inhibition: 97%
[2]
  Inhibition: 0%

## Cc1nc(C)c(-c2ccc(S(=O)(=O)c3ccc(Cl)cc3)cc2)c(O)c1Br
[1]
  Inhibition: 97%
[2]
  Inhibition: 97%

## Cc1ccccc1OCCCc1c(C)nc(N)nc1N
[1]
  Inhibition: 97%
[2]
  Inhibition: 1%

From ChEMBL document CHEMBL1157539, “Thousands of chemical starting points for antimalarial lead identification” (Nature, 2010)
